High-throughput results deposited in PubChem by several laboratories.
Rows were chosen to be rich in hits. Some 4.5% of all compounds tested hit in one or more screens of this group.
697 NFkB inh: lowers PMA/ionomycin-induced NF-kB signal in 697 B cells; 697 B-cell NF-kB luciferase reporter, 16 h; inhibition, % at 4 µM; AID 435022; 330,000 compounds, 0.33% hits; in the data active = inhibition above about 35%
Beta cell apopt: blocks beta cell apoptosis. 300,000 compounds, 0.8% hits. AID 435005. INS-1E cytokine-induced death, ATP luminescence, 48 h; percent of positive-control rescue, neutral wells zero. protection from apoptosis, % (no concentration beside the values);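 active = Every replicate reaches about 75%, or at least half do and their mean reaches it too, limit read from the data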;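 note: 0% = cytokine-treated negative control wells and 100% = positive control rescue; higher means more ATP so stronger rescue from cytokine killing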
Jurkat NFkB inh: inhibitors of the PMA/ionomycin-induced NF-kB reporter in Jurkat cells | PMA/ionomycin-induced NF-kB luciferase reporter, luminescence | inhibition, % at 4 µM | 330,000 compounds, 0.53% hits; in the data active = inhibition above about 50%
Mdm2-MdmX inh: human Mdm2/MdmX binding inhibition; SaOS-2 split-luciferase Mdm2/MdmX complementation, luminescence; inhibition, % at 8 µM; AID 485346; O15151+Q00987; 330,000 compounds, 3% hits;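 active = inhibition of at least 50% at 8 µM in the primary screen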
CSC inhib: cancer stem cell inhibition. cancer stem cell-like cells viability, luminescence. inhibition, % at 7.5 µM. 300,000 compounds, 1.1% hits. AID 2717; in the data active = inhibition above about 75%; tested in HMLE shEcad cells
Gli-Sufu block: Gli-Sufu pathway antagonism | Sufu-KO-LIGHT fibroblasts, Gli luciferase reporter luminescence | inhibition, % at 5 µM | 340,000 compounds, 0.74% hits;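 active = inhibition above about 55%, limit read from the data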;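 note: 0% = DMSO-treated cells and 100% = wells with medium but no cells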
Mdm2-MdmX conf: confirmation of human Mdm2/MdmX interaction inhibitors; 10,000 compounds, 55% hits; inhibition, % at 8 µM; shares compounds with Mdm2-MdmX inh; AID 489028; Mdm2-MdmX binding, luminescent assay; in the data active = inhibition above about 40%
Full FLuc ctr: inhibits full-length luciferase, flagging false Mdm2/MdmX hits | shares compounds with Mdm2-MdmX inh | SaOS-2 full-length luciferase counterscreen, luminescence | inhibition, % at 8 µM | 6,200 compounds, 77% hits | AID 504607;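 active = mean inhibition at 8 µM reaching about 37%, which flags the compound as non-specific, limit read from the data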;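 note: p53-null SaOS-2 cells with luciferase driven by a doxycycline-inducible promoter; compound on cells about two nights before reading with doxycycline added after day one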
An asterisk follows results filed as active; ? = inconclusive; nt = no result given.

SMILES | 697 NFkB inh | Beta cell apopt | Jurkat NFkB inh | Mdm2-MdmX inh | CSC inhib | Gli-Sufu block | Mdm2-MdmX conf | Full FLuc ctr
Cc1ccc(N(C(=O)Cn2nnc(-c3ccc(C)o3)n2)C(C(=O)NC2CCCC2)c2ccncc2)cc1 (stereo not drawn) | 17 | 1 | 4 | 55* | nt | -20 | 21 | nt
CCCCC(Sc1nc(N)c(NC(=O)c2ccco2)c(=O)[nH]1)C(=O)O (stereo not drawn) | -5 | -9 | 19 | -9 | 1 | 6 | nt | nt
CC1CCN(Cc2c(C(=O)N/N=C/c3cc(Br)ccc3O)nnn2-c2nonc2N)CC1 | -29 | 90* | 37 | 85* | nt | 86* | 83* | 56*
Cc1cc(C)c(/C=N/NC(=O)c2nnn(-c3nonc3N)c2CN2CCC(C)CC2)c(C)c1 | -9 | 18 | 2 | 19 | -7 | 35 | nt | nt
CN(C(=O)c1nn(C)c2c1CS(=O)(=O)c1ccccc1-2)c1cccc(Cl)c1 | -8 | -4 | 16 | 9 | -5 | -17 | nt | nt
Cc1cc(C)c2[nH]c(O)c(N=NC(=S)NCC3CCCO3)c2c1 (stereo not drawn) | 21 | 3 | 8 | 37 | 2 | -2 | nt | nt
Cc1ccc(-c2ccc(/C=C(\C#N)C(=O)Nc3cc(C)nn3-c3ccccc3)o2)cc1 | 0 | 18 | -4 | 54* | 37 | nt | 4 | nt
COC(=O)c1cc(OC(=O)CCc2ccc(OC)c(OC)c2)cc(C(=O)OC)c1 | 8 | -5 | 2 | 6 | -5 | 29 | nt | nt
COc1ccc(OC)c(-c2nnc3n2N=C(c2ccc(OC(F)F)c(OCC4CC4)c2)CS3)c1 | -36 | -9 | 47 | 57* | 76* | 6 | 55* | 46*
O=C1O/C(=C/c2ccccc2)c2ccccc21 | -19 | -3 | -1 | 18 | -12 | -16 | nt | nt
Cc1sc2nc(-c3ccccn3)[nH]c(=O)c2c1-c1ccccc1 | -62 | 61 | -27 | 57* | 21 | -16 | 31 | nt
COC(=O)c1cc(NC(=O)Nc2cccc(Cl)c2)ccc1Cl | 10 | 56 | -37 | 88* | 37 | -22 | 43* | 96*
CCn1nc(C)c(C(=O)Nc2cc(Oc3ccc(Cl)cc3)cc([N+](=O)[O-])c2)c1C | 14 | 2 | 4 | 57* | nt | 1 | 45* | 53*
CC(C)(C)NC(=O)C(c1ccco1)N(Cc1ccc2c(c1)OCO2)C(=O)c1snc(C(N)=O)c1N (stereo not drawn) | 8 | 2 | -6 | -6 | 0 | -34 | nt | nt
Cc1ccc(-c2nc(COC(=O)C3=NN(c4ccccc4)C(=O)CC3)cs2)cc1 | -4 | -7 | -17 | -17 | -12 | -7 | nt | nt
COC(=O)c1cc(=O)n(CCc2ccc(OC)cc2)c(=Nc2ccc(F)c(Cl)c2)s1 | 17 | 53 | 12 | 71* | 100* | 11 | -3 | nt
Cc1cc(OCC(=O)Nc2nnc(C3CC3)s2)ccc1C(C)C | 10 | nt | 3 | -4 | nt | 11 | nt | nt
Cc1cc2cc(C#N)c(N3CCOCC3)nc2cc1Cl | 1 | -5 | -11 | -10 | 2 | -3 | nt | nt
COc1ccc2c(c1OC)CN(C)CCc1cc3c(cc1C(O)C2)OCO3 (stereo not drawn) | 9 | -5 | 1 | 18 | 0 | 14 | nt | nt
CCOC(=O)c1ccc(NC(=O)c2nc[nH]c2C(=O)N[C@@H](Cc2ccccc2)C(=O)OC(C)(C)C)cc1 | -10 | 18 | 7 | 62* | 2 | 2 | 31 | nt
O=C(CCl)N(CCCNC(=O)C(F)(F)F)c1ccc([N+](=O)[O-])cc1 | 26 | -3 | 18 | 93* | 17 | 6 | 72* | 38*
Cc1ccc(S(=O)(=O)Nc2cc3c4c(c2)CCN4C(=O)CC3)cc1 | 18 | nt | -8 | 4 | 23 | 10 | nt | nt
C=CCN(Cc1cccs1)C(=O)COc1ccc2c(c1)OCO2 | -17 | -2 | -7 | 3 | -15 | -10 | nt | nt
N#Cc1ccc(N/N=C/c2cn(-c3ccccc3)nc2-c2ccccc2)c([N+](=O)[O-])c1 | 16 | 87* | 9 | 91* | 56 | 7 | 5 | nt
CC(C)C(=O)N1CCN(c2ccc(NC(=O)c3ccc4c(c3)OCCO4)cc2Cl)CC1 | -14 | 16 | 13 | 60* | nt | -12 | 80* | 65*
SMILES | 697 NFkB inh | Beta cell apopt | Jurkat NFkB inh | Mdm2-MdmX inh | CSC inhib | Gli-Sufu block | Mdm2-MdmX conf | Full FLuc ctr
c1ccc(-c2csc3ncnc(NCCCN4CCOCC4)c23)cc1 | -6 | -13 | 18 | 8 | -16 | 22 | nt | nt
N#C/C(C(=O)NCCc1ccccc1)=C1/N=C(NC(=O)c2cccs2)c2ccccc21 | 4 | 6 | 8 | 39 | 9 | 7 | nt | nt
CCc1ccc(/C=N/NC(=O)c2cc(-c3cccc([N+](=O)[O-])c3)n[nH]2)cc1 | -9 | 29 | 23 | 62* | 69 | -7 | 62* | 70*
CN(C)N=Nc1ccc(S(N)(=O)=O)cc1 | 23 | 0 | -6 | 2 | 5 | 4 | nt | nt
Cc1ccc(-n2nc(C)c3c(C)c(CCC(=O)Nc4ccc(CN5CCCC5)cc4)c(C)nc32)cc1 | -6 | 41 | -14 | 89* | ? | 9 | 50* | 25
Cc1ccc2sc(N(CCCN(C)C)C(=O)c3ccc(S(=O)(=O)N(C)C4CCCCC4)cc3)nc2c1C | -9 | nt | 6 | 99* | 89* | 26 | 54* | 67*
Cc1nn(C)c(C)c1/C=C/C(=O)O | -12 | -3 | 7 | 6 | nt | -2 | nt | nt
COC(=O)Cc1ccc(OC(=O)c2cccc(S(=O)(=O)N3CCN(C)CC3)c2)cc1 | 10 | 2 | 16 | 5 | -10 | 3 | nt | nt
CCCCN1C(=O)CCC(C(=O)O)C1c1ccc([N+](=O)[O-])cc1 (stereo not drawn) | -16 | 1 | -41 | 9 | 3 | 7 | nt | nt
O=C(COC(=O)c1ccccc1C(=O)c1ccc(Cl)c([N+](=O)[O-])c1)NC1CCCCCC1 | 14 | 4 | 20 | 96* | -6 | -3 | 100* | 51*
CC(=O)Nc1ccc(NC(=O)C2CC(=O)Nc3nc4ccccc4n32)cc1 (stereo not drawn) | -20 | 1 | 8 | -6 | -13 | 0 | nt | nt
Cc1cc(O)c(CN2CCN(S(=O)(=O)c3cccs3)CC2)cc1C(C)C | 9 | -1 | 6 | 23 | 12 | 10 | nt | nt
O=C(c1cccs1)N1CCc2c([nH]c3ccccc23)C1c1ccccn1 (stereo not drawn) | 17 | -7 | 6 | 11 | 3 | 2 | nt | nt
CC(NCC(=O)NC(=O)NCCC1=CCCCC1)c1ccc(S(N)(=O)=O)cc1 (stereo not drawn) | nt | nt | nt | nt | nt | 4 | nt | nt
O=C(OCC(=O)N1CCCC1=O)c1nc(Cl)c(Cl)c(Cl)c1Cl | -33 | -5 | -3 | 77* | 12 | 0 | 26 | nt
CCc1ccc2c(CN3CCN(S(=O)(=O)c4cccs4)CC3)cc(=O)oc2c1 | 16 | 8 | -3 | 13 | -1 | -7 | nt | nt
Oc1ccc(/C=N/Nc2cc(N3CCOCC3)nc(N3CCOCC3)n2)cc1O | -27 | 6 | -8 | -26 | 29 | 23 | nt | nt
CC(NC(=S)NC1CCCCC1)c1ccc(C(C)(C)C)cc1 (stereo not drawn) | -39 | 99* | 31 | 67* | 45 | 20 | 24 | nt
